High-throughput results from PubChem.
iPSC survival up: enhancers of single-cell hiPSC survival, primary screen, ATPlite luminescence | 100% = ROCK inhibitor wells, 0% = DMSO | 0.044% of 360,000 active | survival enhancement, % at 20 µM; in the data active = survival enhancement above about 18%;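 also: cells exposed to compounds for 16 hours before the ATP read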
TAG inh: inhibitors of triacylglycerol accumulation, primary screen, cell-based, uHTS, fluorescence, H9c2. H9c2 cells, Nile Red lipid (TAG) fluorescence; cells loaded with 200 µM oleic acid. 0.66% of 230,000 active. inhibition, % at 12.5 µM;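 active = pattern-corrected inhibition of lipid staining of at least 50% with the nuclear-stain viability signal not falling by more than 50%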
beta cell repl: inducers of MIN6 beta-cell proliferation, primary screen, ATP luminescence, uHTS. MIN6 cells proliferation, ATPlite luminescence, 48 h; cells starved in 0.2% serum; 100% = growth in 10% serum. proliferation, % at 10 µM. 0.29% of 330,000 active. AID 2380, 2010;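 active = compounds whose signal lies at least 3.5 SD above the mean of all wells on their plate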
H9c2 TAG conf: triacylglycerol accumulation inhibitors, retest, confirmation, cell-based, single concentration, Nile Red fluorescence, H9c2; inhibition, % at 12.5 µM; shares compounds with TAG inh; H9c2 lipid accumulation; cells loaded with 200 µM oleic acid; 71% of 990 active; AID 651629, 2012;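 active = mean inhibition across replicates of 40% or more; inactive = mean inhibition below 40%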
Large screens that a line does not name were inactive (follow-up assays come after a bar, where shown). Compounds with a hit are over-represented: about 0.71% of the library has one in this group of screens.

CC(C)N1CCc2c(sc(NC(=O)c3ccc4ccccc4c3)c2C(N)=O)C1	none
Cc1ccc(Cn2cc(CCC(=O)O)c3ccccc32)cc1	none (no result: TAG inh)
Cc1nn(-c2ccccc2)c(C)c1/C=N/NC(=O)c1cc(C(C)(C)C)[nH]n1	none
c1ccc(Oc2nc(-c3ccccn3)nc3ccccc23)cc1	TAG inh 72 | H9c2 TAG conf 51
O=C(N/N=C/c1ccc[nH]1)c1ccccc1OCc1ccc(F)cc1	none
CC(C)CC1C(=O)N(Cc2cn(Cc3ccco3)nn2)CCS(=O)(=O)N1Cc1ccc(-c2ccccc2)cc1 (stereo unspecified)	none (no result: beta cell repl)
COc1ccc(C(=O)Nc2ccc(Cl)cc2C(=O)NCc2ccco2)cc1OC	TAG inh 52 | H9c2 TAG conf inactive
C[C@@H]1CCCCO[C@H](CN(C)S(=O)(=O)c2ccccc2)[C@@H](C)CN([C@H](C)CO)C(=O)c2cc(NC(=O)Cc3ccccc3)ccc2O1	none (no result: beta cell repl)
O=c1nc(N/N=C/C=C/c2ccccc2)cn[nH]1	TAG inh 64 | H9c2 TAG conf inactive
CC1CN(c2ccc([N+](=O)[O-])c(NCCOc3ccccc3)c2)CC(C)N1 (stereo unspecified)	none (no result: TAG inh)
O=C(NCc1cccnc1)c1cc(C2CCCCN2C(=O)c2ccc3ccccc3c2)on1 (stereo unspecified)	none (no result: beta cell repl)
CC(O)(c1ccccc1)c1nc(/C=C/c2ccccc2)cs1 (stereo unspecified)	none (no result: beta cell repl)
O=S(=O)(NCCS(=O)(=O)N1CCN(c2ccc(F)cc2)CC1)c1ccc(F)cc1	none (no result: beta cell repl)
O=C(COc1ccccc1-c1ccccc1)N/N=C/c1cccc2ccccc12	TAG inh 63 | H9c2 TAG conf inactive
Cc1ccccc1OCCNc1cc(N2CC(C)NC(C)C2)ccc1[N+](=O)[O-] (stereo unspecified)	TAG inh 56 | H9c2 TAG conf 62
CN(C)C(=O)CN1C(=O)C2CC=C(Cl)CC2C1=O (stereo unspecified)	none (no result: TAG inh)
COc1cccc(-c2ccc(CN3C(C(C)C)C(=O)N(Cc4cn(CCC5OCCO5)nn4)CCS3(=O)=O)cc2)c1OC (stereo unspecified)	none (no result: TAG inh, beta cell repl)
Cc1ccc(C(=O)OCC(=O)Nc2cccc(S(=O)(=O)NC3=NCCCCC3)c2)c(C)c1	TAG inh 78 | H9c2 TAG conf inactive
COc1cc(C(=O)NC2CCN(C)CC2)ccc1Nc1ncc2c(n1)N(CCc1ccccc1)CCC(=O)N2C	none (no result: TAG inh, beta cell repl)
CC(C)CNc1nc(N)c([N+](=O)[O-])c(NCC2CCCO2)n1 (stereo unspecified)	none (no result: TAG inh)
Cn1c(N)c(C(=O)COC(=O)c2ccc([N+](=O)[O-])o2)c(=O)n(C)c1=O	TAG inh 88 | H9c2 TAG conf 101
CCNC(=O)C1CCCN(C(=O)c2ccc3ccccc3c2)CC1 (stereo unspecified)	none (no result: beta cell repl)
COC(=O)c1ccc(CSc2ccccc2NC(=S)Nc2cccc(SC)c2)o1	none (no result: beta cell repl)
CCN(CC)CCOC(=O)/C=C/c1ccccc1	none
C[C@H](CO)N1C[C@H](C)[C@H](CN(C)S(C)(=O)=O)OCc2cnnn2CCCC1=O	none (no result: beta cell repl)
CN(C)c1ccc(/C=C/c2ccc3ccccc3[n+]2C)cc1	none (no result: TAG inh)
N#CCC(=O)Nc1ccc(C(=O)OCC(=O)Nc2cc(-c3ccccc3)nn2-c2ccccc2)cc1	none (no result: beta cell repl)
Fc1ccc(Oc2nc(-c3ccccn3)nc3ccccc23)cc1	TAG inh 56 | H9c2 TAG conf 42
COc1ccc(C(=O)Nc2sc3c(c2C(=O)NCc2ccco2)CCCC3)cc1OC	TAG inh 66 | H9c2 TAG conf 52
COc1cccc(C(NC(C)=O)c2nc(-c3cccc(C#N)c3)cs2)c1 (stereo unspecified)	none (no result: beta cell repl)
Cc1cccc2c(N=Nc3ccc(S(=O)(=O)Nc4ccc(Cl)cc4)cc3[N+](=O)[O-])c(O)[nH]c12	TAG inh 54 | H9c2 TAG conf 51
COc1cccc(C(=O)N2CCOCC2)c1OC	none
CCOc1ccccc1NC(=O)N1CCCC1C(=O)Nc1ccc(-n2cnnn2)c(C)c1 (stereo unspecified)	TAG inh 56 | H9c2 TAG conf inactive
Cc1ccccc1CNC(=O)c1ccc2nc([C@@H]3O[C@H](CO)[C@H](O)[C@H](O)[C@H]3O)[nH]c2c1	none (no result: beta cell repl)
COc1ccc(S(=O)(=O)N(C)C[C@@H]2OCCCC[C@@H](C)Oc3ccc(NS(=O)(=O)c4cccs4)cc3C(=O)N([C@H](C)CO)C[C@@H]2C)cc1	none (no result: beta cell repl)
O[C@H]1CN(CC2CCCCC2)[C@@H](c2ccc(Cl)cc2)C[C@@H]1n1cc(-c2ccc(F)cc2)nn1	TAG inh 51 (no result: beta cell repl) | H9c2 TAG conf 64
